Laboratory results: the supplement of paper PMC9177965
Values joined by “and” are separate entries in the source; they are usually repeats but may differ in a detail not shown here. Identical values can stand only once.

Tests used:
[1] = tested on: HT29 RNF43 G659fs (RNF43 659mut, CRISPR-edited); assay: cell viability activity relative to DMSO (negative = inhibition); higher = more viable cells (less growth inhibition); conditions: 5 µM; 96 h
Description: (§1)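 Broad Repurposing Library primary screen at a single dose of 5 uM. HT29 sg-Ctrl and HT29 RNF43 G659fs CRISPR-edited isogenic cells were seeded at 2500 cells/well in 384-well plates in duplicate and treated for 96 h. Viability was read by CellTiter-Glo and reported as % activity relative to DMSO, with MG132 as the positive control (negative = growth inhibition).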

[2] = tested on: HT29 sg-Ctrl (RNF43 wildtype); assay: as above; conditions: 5 µM; 96 h
Description: as §1

CC(=O)N(O)CCCCCNC(=O)CCC(=O)N(O)CCCCCNC(=O)CCC(=O)N(O)CCCCCN
cell viability activity [1]: -56.3%
cell viability activity [2]: -45%

Cn1c(=O)c(F)c(Nc2ccc(I)cc2F)c2c(=O)n(C[C@@H](O)CO)cnc21
cell viability activity [1]: -86.8%
cell viability activity [2]: -90.5%

C/C(=C\c1csc(C)n1)[C@@H]1C[C@@H]2O[C@]2(C)CCC[C@H](C)[C@H](O)[C@@H](C)C(=O)C(C)(C)[C@@H](O)CC(=O)N1
cell viability activity [1]: -42.8%
cell viability activity [2]: -38.1%

O=[N+]([O-])c1ccccc1S(=O)(=O)NCC1CCC(CNCC2CCc3ccccc3C2)CC1 (configuration not stated)
cell viability activity [1]: -63.8%
cell viability activity [2]: -61.4%

CNc1nc(-c2ccc3c(N)n[nH]c3c2)cc(N2C[C@@H](C(=O)NC3CCCCC3)CC[C@H]2C)n1
cell viability activity [1]: -31.4%
cell viability activity [2]: -23%

COC(=O)Nc1nc2cc(C(=O)c3ccccc3)ccc2[nH]1
cell viability activity [1]: -58.1%
cell viability activity [2]: -51.4%

COc1ccc(N(C)c2nc(C)nc3ccccc23)cc1
cell viability activity [1]: -59.2%
cell viability activity [2]: -68%

c1ccc(CNc2nc(NCc3ccccc3)c3ccccc3n2)cc1
cell viability activity [1]: -22%
cell viability activity [2]: -41%

COCCOC(=O)C1=C(C)NC(C)=C(C(=O)OC/C=C/c2ccccc2)C1c1cccc([N+](=O)[O-])c1 (configuration not stated)
cell viability activity [1]: -57.6%
cell viability activity [2]: -50.7%

CC(C)c1ccc(NC(=O)Cn2cnc3c2c(=O)n(C)c(=O)n3C)cc1
cell viability activity [1]: -55.3%
cell viability activity [2]: -23.8%

NC(=S)N/N=C/c1ncccc1N
cell viability activity [1]: -58.9%
cell viability activity [2]: -69.1%

Nc1nccc2c1ncn2[C@@H]1C=C(CO)[C@@H](O)[C@H]1O
cell viability activity [1]: -41.6%
cell viability activity [2]: -40.1%

Oc1ccc(CC2NCCc3cc(O)c(O)cc32)cc1 (configuration not stated)
cell viability activity [1]: -63.7%
cell viability activity [2]: -66.3%

CO[C@H]1/C=C\C=C(/C)C(=O)NC2=CC(=O)C(NCCN(C)C)=C(C[C@@H](C)C[C@H](OC)[C@H](O)[C@@H](C)/C=C(\C)[C@@H]1OC(N)=O)C2=O
cell viability activity [1]: -93.9% and -91.4%
cell viability activity [2]: -92.1% and -90.4%

CC(C)(C#N)c1ccc(N2C(=O)OCc3cnc4ccc(-c5cnc6ccccc6c5)cc4c32)cc1
cell viability activity [1]: -30.7%
cell viability activity [2]: -20%

CN(C)CCOc1ccc(-c2nc(-c3ccc4c(c3)CC/C4=N\O)c(-c3ccncc3)[nH]2)cc1
cell viability activity [1]: -28.5%
cell viability activity [2]: -37.9%

N=C(NCCCCCCNC(=N)NC(=N)Nc1ccc(Cl)cc1)NC(=N)Nc1ccc(Cl)cc1
cell viability activity [1]: -45.1%
cell viability activity [2]: -24.9%

CC[C@@]1(O)C(=O)OCc2c1cc1n(c2=O)Cc2c-1nc1cc(F)c(C)c3c1c2[C@@H](N)CC3
cell viability activity [1]: -91.7%
cell viability activity [2]: -90.4%

O=C(Nc1c[nH]nc1-c1nc2ccc(CN3CCOCC3)cc2[nH]1)NC1CC1
cell viability activity [1]: -72.3%
cell viability activity [2]: -71.2%

CC[C@@H]1C(=O)N(C)c2cnc(Nc3ccc(C(=O)N[C@H]4CC[C@H](N5CCN(CC6CC6)CC5)CC4)cc3OC)nc2N1C(C)C
cell viability activity [1]: -66.4%
cell viability activity [2]: -77.9%

C[C@@H](Oc1cc(-n2cnc3ccc(CN4CCN(C)CC4)cc32)sc1C(N)=O)c1ccccc1C(F)(F)F
cell viability activity [1]: -89.5%
cell viability activity [2]: -76.1%

Cc1ccc(-n2nc(C(C)(C)C)cc2NC(=O)NCc2cc(F)ccc2Oc2ccc3c(cnn3CCO)c2)cc1
cell viability activity [1]: -36.7%
cell viability activity [2]: -42.9%

Cc1cc(C2CCCCC2)n(O)c(=O)c1
cell viability activity [1]: -85.1%
cell viability activity [2]: -83.4%

C=CCn1c(=O)c2cnc(Nc3ccc(N4CCN(C)CC4)cc3)nc2n1-c1cccc(C(C)(C)O)n1
cell viability activity [1]: -74.4%
cell viability activity [2]: -81%

CN(NC(=O)CC(=O)NN(C)C(=S)c1ccccc1)C(=S)c1ccccc1
cell viability activity [1]: -30.6%
cell viability activity [2]: -15.3%

CC(=O)Nc1nc(C)c(-c2ccc(Cl)c(S(=O)(=O)NCCO)c2)s1
cell viability activity [1]: -53.2%
cell viability activity [2]: -38.4%

Nc1ccc(-c2ccc3ncc4ccc(=O)n(-c5cccc(C(F)(F)F)c5)c4c3c2)cn1
cell viability activity [1]: -63.8%
cell viability activity [2]: -42.1%

CN1CCC(CNc2ccc3ncc(-c4cccc(OC(F)(F)F)c4)n3n2)CC1
cell viability activity [1]: -53%
cell viability activity [2]: -52.2%

CN(C)C(=O)[C@H](O)[C@H](Cc1ccccc1)NC(=O)c1cc2cc(Cl)ccc2[nH]1
cell viability activity [1]: -26.8%
cell viability activity [2]: 7.41%

CC(C)(C)c1ccc(S(=O)(=O)/C=C/C#N)cc1
cell viability activity [1]: -80.4%
cell viability activity [2]: -95.4%

CN1CCN(S(=O)(=O)c2ccc(-c3cnc(N)c(C(=O)Nc4cccnc4)n3)cc2)CC1
cell viability activity [1]: -46.3%
cell viability activity [2]: -40.9%

Fc1cc(-c2cccc3ncc(-c4cnn(C5CCNCC5)c4)nc23)cc(F)c1CN1CCOCC1
cell viability activity [1]: -93.7%
cell viability activity [2]: -92.4%

COc1cc(Nc2ncc(F)c(Nc3ccc4c(n3)NC(=O)C(C)(C)O4)n2)cc(OC)c1OC
cell viability activity [1]: -46.5%
cell viability activity [2]: -37.3%

O=C(NOCC1CC1)c1ccc(F)c(F)c1Nc1ccc(I)cc1Cl
cell viability activity [1]: -66.2%
cell viability activity [2]: -77.6%

Cc1ccc(C)c(OCCCC(C)(C)C(=O)O)c1
cell viability activity [1]: -30%
cell viability activity [2]: -39.7%

NS(=O)(=O)C#Cc1ccccc1
cell viability activity [1]: -68.8%
cell viability activity [2]: -72.2%
